Hit rate of the full screen: of about 69,000 compounds, about 8,600 (12%) showed an effect of 50% or more. Only a selection was taken, and strong results are over-represented in it overall.

The subject of this experiment is Plasmodium berghei. Put plainly: Screen against P. berghei liver stage (PbLuc), transformed with Luciferase, at 10uM. Format: functional, HepG2. Particulars: tested at 10 uM.
Turning to `Cc1ccc(Oc2ncccc2CNC(=O)C2COC(=O)N2)c(F)c1F` (centres undefined), the INHIBITION is given as 12.9%. The value for `CC(C)CN1CCC2(CCN(CC3CC3)CC2)C1=O` was -7.24%. To `Cc1cc(C)n(CC2CN(CCOc3ccccc3C#N)CCO2)n1` (centres undefined) belongs -10.6%; to `CNc1cc(C2CCCNC2)nc(C)n1` (centres undefined), 16.4875%. As for `COCCC1(C(=O)O)CCCN(Cc2cc3c(cc2Cl)OCO3)C1` (centres undefined), the INHIBITION was 58.5%. `O=C(NCC(F)F)c1ccc(S(=O)(=O)NCCc2cn[nH]c2)cc1`: the INHIBITION is reported as 35.8%. As for `CC1(C)CN(C(=O)c2occc2COc2cccc(C#N)c2)CCO1`, the INHIBITION came to -10.8%. For the compound `CCn1cc(-c2n[nH]c(=O)n2-c2ccc(OC)c(OC)c2)c(C)n1`, the INHIBITION is recorded as 41.4%. As to `O=C1COC2(CCN(C(=O)c3ccco3)CC2)CN1Cc1ccccn1`, the INHIBITION was determined as 28.2%.

Consider `COCCn1ccc2c(C(=O)NC(C)C)cccc21`, for which the INHIBITION was 1.8%. For `COc1ccc(Cc2nnc(NC(=O)C3CC34CCC4)s2)cc1OC` (centres undefined), the INHIBITION is 17.75%.

For `CCc1ncc(CNC2CC(=O)N(CCc3cccc(Cl)c3)C2)cn1` (centres undefined), the INHIBITION is given as -11.5%.

Turning to `O=C(NCc1ccco1)N1CCOC(c2ccccc2Cl)C1` (centres undefined), the INHIBITION is reported as 8.12%. Take `COCCn1cc(CC(=O)Nc2nc3c(s2)CCC3)c2ccccc21`: the INHIBITION is on record as -51.3%. To `CCOC(=O)[C@]12CCCN(Cc3nccs3)C[C@H]1CN(S(C)(=O)=O)C2` belongs 5.96%.

In the case of `Cc1ncc(CNC2CC(=O)N(CCc3cccc(Cl)c3)C2)n1C` (centres undefined), the INHIBITION is on record as 60.5%. Consider `O=C(Nc1ccccc1)N1CCc2nc(C(=O)N3CCCC3)sc2CC1`, for which the INHIBITION is 89.1%. For `COCC(=O)NCc1ccc(-c2ncncc2C(=O)N(C)C)cc1`, the INHIBITION is 26.15%. `O=C(c1ccc(S(=O)(=O)NCCc2ccncc2)cc1)N1CCCC1`: the INHIBITION is recorded as 57.6%. On to `COCC1CN(C(=O)Nc2cc(Cl)ccc2F)CCO1` (centres undefined), for which the INHIBITION came to 8.13%.

For the compound `Cc1cccc(C)c1Oc1ncccc1CNC(=O)C1COC(=O)N1` (centres undefined), the INHIBITION worked out at 53.8%. The value for `O=C(C1CCN(c2nc3nc[nH]c(=O)c3s2)CC1)N1CCCCC1` was 37.4%.

`Cn1ccc2c(C(=O)NC3CN4CCC3CC4)cccc21` (centres undefined): the INHIBITION was 32.2%. To `CCc1noc(CN2CCC(c3ccnn3CCO)CC2)n1` belongs -19.4%.

As for `CS(=O)(=O)c1ncc(CN2CCN3CCCC3C2)n1CC1CCCCC1` (centres undefined), the INHIBITION is 12.3%.

Take `O=C(N[C@@H]1CN(c2ncccn2)C[C@@H]2CCCO[C@@H]21)c1ccnnc1`: the INHIBITION stood at -3.52%. To `Cc1ccc(NC2CCN(C(=O)c3ccncc3)CC2)nn1` belongs -39.7%. To `CC(NC(=O)NCCOc1ccc(F)c(F)c1)c1nncn1C` (centres undefined) belongs 0.0932%.

Consider `Cc1cnn(C2CN(CCOc3cccc(C#N)c3)C2)c1`, for which the INHIBITION is 69.9%. Regarding `O=C1CCc2cc(NC(=O)C3CCCN3c3nccs3)ccc2N1` (centres undefined), the INHIBITION was found to be 24.3165%. On to `O=C(c1ccc(Cl)cc1)N1CCc2nc(C(=O)N3CCCC3)sc2CC1`, for which the INHIBITION came to -29.3%. As for `Cc1ccc(C)c(-c2csc(N)c2C#N)c1`, the INHIBITION was found to be 64.7%. In the case of `O=C(c1ncc[nH]1)N1CCC(n2cc(-c3ccccn3)nn2)CC1`, the INHIBITION was determined as 6.88%. On to `NC(=O)C(NC(=O)c1cc(Cl)c[nH]1)c1ccccc1` (centres undefined), for which the INHIBITION is reported as 52.8%. The value for `CCn1ccnc1CN1CCN(CCC(=O)NC2CCCCC2)CC1` was -1.65%; that for `Cc1nc(CN2CCCC2c2c(C)nn(C)c2Cl)oc1C` (centres undefined) was 18.2%. For `CCN(CC)c1nc2sc(C(=O)N3CCNC(=O)C3)cc2s1`, the INHIBITION turned out to be -81.7%. `Cc1ncsc1C(=O)NCCNC(=O)Cc1cccc(F)c1`: the INHIBITION is listed as -89.6%. With `O=C1CC(NCc2ncc[nH]2)CN1CCc1cccc(Cl)c1` (centres undefined), the INHIBITION turned out to be 39.9%. To `CCn1cncc1C1CC(=O)Nc2c1c(C)nn2-c1ccc(C)cc1` (centres undefined) belongs 42%; to `NC(=O)c1nc2c(s1)CCN(C(=O)Nc1ccccc1)CC2`, 40.5%; to `COCCC1(C(=O)O)CCCN(Cc2cc3c(cc2C)OCO3)C1` (centres undefined), 57.2%. On to `O=C(NCc1ccco1)N1CCC(n2ccc(C(F)(F)F)n2)CC1`, for which the INHIBITION amounted to 57.7%. For `CCN1CCC(N2CCC(c3nc(C)cc(C)n3)C2)CC1` (centres undefined), the INHIBITION is recorded as 23.9%. `CN(C)[C@@H]1CCN(C(=O)c2cccc(C#N)c2)[C@H]1Cc1cnn(C)c1`: the INHIBITION is 27.6%. In the case of `CCc1c(C)nn(CCN2CC3(CCOC3)CCC2=O)c1C` (centres undefined), the INHIBITION is 44.3%. For `CN(C(=O)c1cccc(NCc2cccs2)c1)C(C1CC1)C1CC1`, the INHIBITION is 64.8%.

Consider `Cc1ccc(C(CNCc2ccc(C#N)cc2)N2CCOCC2)s1` (centres undefined), for which the INHIBITION was found to be 69.7%. Consider `CC(O)CN1CCc2onc(-c3ccccc3F)c2C1` (centres undefined), for which the INHIBITION worked out at -10.9%. For `COCCC1(C(=O)O)CCCN(CCOCc2ccccc2)C1` (centres undefined), the INHIBITION worked out at 27.9%.

As to `CCc1nc(CN(C)C2CCN(CCOc3ccccc3)C2)no1` (centres undefined), the INHIBITION is on record as -0.219%. Turning to `CCCOc1ccc2c(c1)OCC(C(=O)NC(C)Cn1cccn1)=C2` (centres undefined), the INHIBITION is reported as 30.9%.

On to `Cc1cc(C(=O)NCc2ccc(F)cc2)c2c(C3CCNC3)noc2n1` (centres undefined), for which the INHIBITION is on record as 41.6%. To `CCCc1nc(C)c(CN2CC3(CCOC3)CCC2=O)s1` (centres undefined) belongs 33.7%; to `CCOC(=O)[C@]12CCCN(Cc3cccs3)C[C@H]1CN(CCOC)C2`, 33.5%. As to `CCOc1cccc2c1OCC(=O)N(c1ccc(N(C)C)cc1)C2`, the INHIBITION came to 45.5%. For the compound `CCOc1ccccc1CC(=O)N1C[C@@H](C(=O)O)[C@H](C2CC2)C1`, the INHIBITION is given as 2.66%. Regarding `Cn1nccc1-c1cnc2n1CCNC21CCN(C(=O)C2(C)CC2)CC1`, the INHIBITION was found to be 13.1%. Turning to `Cc1cnn(C2CN(CCCOc3ccc(C#N)cc3)C2)c1`, the INHIBITION was determined as 49%. In the case of `CCOCc1nc2c(c(NC(COC)c3ccccn3)n1)CCNCC2` (centres undefined), the INHIBITION is reported as 8.31%. Consider `CCCN(CCO)C(=O)c1cc(COc2ccc3c(c2)CCCC3)on1`, for which the INHIBITION is reported as 33%.

For the compound `CN(C)C(=O)C1CCN(Cc2csc(C(C)(C)C)n2)CC1`, the INHIBITION was determined as 56.4%.

As to `CCn1ncc2c(C(F)F)cc(-c3ccn(C)n3)nc21`, the INHIBITION is recorded as 8.05%. The value for `CN(CCNC(=O)NCc1ccsc1)C1CCCC1` was -43.5%; that for `Cc1ccc(-c2csc(N)c2C#N)c(C)c1` was 40.9%.

On to `COC(=O)[C@@H]1Cc2[nH]cnc2CN1Cc1cc2ccccc2o1`, for which the INHIBITION was determined as 56.8%. Take `CCn1nc(C)c(CCN2CC3(CCOC3)CCC2=O)c1C` (centres undefined): the INHIBITION was 56.6%. For the compound `O=C(COc1coc(CN2CCOCC2)cc1=O)Nc1ccccc1F`, the INHIBITION is given as -0.532%. To `O=C(c1cc2c(F)cccc2[nH]1)N1CCCCC1Cn1cccn1` (centres undefined) belongs -4.94%.

The values are drawn from ChEMBL document CHEMBL4513216, “Probing the Open Global Health Chemical Diversity Library for Multistage-Active Starting Points for Next-Generation Antimalarials” (ACS Infect Dis, 2020).
